Screening data (PubChem)
Rows were chosen to be rich in hits. Some 3.5% of all compounds tested hit in one or more screens of this group.
GPR151 activ: activates the human receptor GPR151 | Q8TDV0 | PathHunter beta-arrestin GPR151 cells, luminescence | activation, % at 11.2 µM | hit rate 1% among 650,000 | AID 1508602; in the data active means activation above about 4.9%;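 further: 0% = median of compound wells and 100% = cells with positive control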
Target sequence (Q8TDV0 whole entry, looked up): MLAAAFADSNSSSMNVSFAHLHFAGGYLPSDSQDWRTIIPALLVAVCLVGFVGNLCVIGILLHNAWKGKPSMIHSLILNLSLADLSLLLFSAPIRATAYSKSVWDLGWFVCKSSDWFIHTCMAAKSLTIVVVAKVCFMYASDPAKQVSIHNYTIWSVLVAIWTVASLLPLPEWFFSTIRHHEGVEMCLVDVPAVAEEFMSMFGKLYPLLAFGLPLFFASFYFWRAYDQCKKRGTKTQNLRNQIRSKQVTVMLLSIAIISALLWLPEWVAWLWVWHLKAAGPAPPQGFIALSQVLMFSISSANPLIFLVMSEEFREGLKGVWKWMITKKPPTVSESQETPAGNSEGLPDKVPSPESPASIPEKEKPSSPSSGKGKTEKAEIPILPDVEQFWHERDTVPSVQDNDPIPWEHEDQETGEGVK
TEAD-YAP block: TEAD-YAP interaction inhibition; hit rate 1.4% among 640,000; inhibition, % at 9.12 µM; AID 1259422; HEK-TIYL cells, TEAD-Gal4/YAP UAS-luciferase luminescence; in the data active means inhibition above about 32%;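 further: 0% = median of test compound wells and 100% = reference inhibitor wells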
MITF inh: blocks human microphthalmia-associated transcription factor; hit rate 0.91% among 650,000; O75030; AlphaScreen MITF homodimerization, bead proximity signal; inhibition, % at 2.6 µM; in the data active means inhibition above about 50%;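 further: 0% = vehicle wells with protein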
FBW7 activator: human FBW7 E3 ligase activation, primary screen | Q969H0 | hit rate 0.13% among 650,000 | AID 1259310 | AlphaScreen FBW7–phospho-cyclin E peptide binding, activator screen | normalized activity (activation), % at 26.1 µM; in the data active means normalized activity above about 1.9%;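 further: purified mutant Fbw7 with reduced substrate affinity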
MITF confirm: human MITF inhibition, confirmation. inhibition, % at 2.6 µM. hit rate 16% among 4,700. AlphaScreen MITF homodimerization, biotin/His-MITF beads. AID 1259372. shares compounds with MITF inh;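 active means inhibition above a cutoff derived from the DMSO control wells, cut at about 28% in these data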;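 further: 0% = MITF dimer wells with DMSO only; inhibitors lower the bead chemiluminescence by keeping MITF from dimerizing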
AS interf DR: AlphaScreen optical interference, dose response counter-screen; IC50, µM; hit rate 6% among 480; AlphaScreen optical interference counterscreen, cell-free; AID 1259373; shares compounds with MITF inh; call rule not given here
AS interf ctr: counter-screen: compounds optically interfering with AlphaScreen; shares compounds with MITF inh; LysRS AlphaScreen counterscreen, signal interference, triplicate; inhibition, % at 2.6 µM; hit rate 7.6% among 4,700;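 active means inhibition above a cutoff derived from the DMSO control wells, cut at about 30% in these data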
Active calls of the source: *; / = no result shown.

SMILES	GPR151 activ	TEAD-YAP block	MITF inh	FBW7 activator	MITF confirm	AS interf ctr	others
CC(=O)Nc1cccc(-c2csc(NCc3ccccc3)n2)c1	0	-4	85*	0	9	9
Cn1nc(NC(=O)COc2ccc(F)cc2)c2c1NC(=O)CC2c1ccccc1 (stereo not given)	1	-2	-11	0	/	/
CC1CCN(CC(=O)Nc2ccc(N3CCCCCC3)cc2)CC1	4	-2	52*	0	20	33*
CCOC(=O)c1ccc(-n2c(=S)sc3c2nc(SCC(=O)NCc2ccccc2)n2c4ccccc4nc32)cc1	0	7	60*	0	-4	-8
COc1cc(OC)cc(C(=O)Nc2ccc(-c3nc4ccc(C)cc4s3)cc2)c1	0	-3	10	0	/	/
Cc1ccc(-n2ncc(C#N)c2/N=C/N2CCN(C)CC2)cc1	2	-5	56*	0	2	12
CN(C)Cc1c(C(=O)N/N=C/c2ccc(O)cc2O)nnn1-c1nonc1N	0	24	15	-1	/	/
Cn1c(Nc2nc(Nc3ccccc3)c3ncn(CCN4CCCC4=O)c3n2)nc2ccccc21	-1	-9	3	0	/	/
CC(=O)N/N=C(\C)CC(=O)Nc1ccc2c(c1)OCCO2	0	-2	-1	0	/	/
O=C(CSC1=NC(=O)C(Cc2ccccc2)C(=O)N1)Nc1ccccc1 (stereo not given)	-1	4	-1	0	/	/
O=C(/C=C/c1ccco1)NC(=S)NNC(=O)c1ccccc1O	-1	58*	61*	-1	66*	-18	AS interf DR=>6.5
COc1ccc(N2C(=O)c3ccccc3NC2c2cccc([N+](=O)[O-])c2)cc1 (stereo not given)	-1	-23	17	1	/	/
Cc1ccc(OCCCCN2CCNCC2)c(Br)c1	3	-18	56*	0	21	20
CCCN1CCC2(CC1)NC(=O)N(CC(=O)NCCc1ccccc1)C2=O	-2	4	10	0	/	/
CC(C)c1ccc(N2CCN(Cc3ccccc3)C2=O)cc1	-1	-90	-14	0	/	/
O=C(NCCOc1ccccc1)c1cccc(Nc2ccncn2)c1	1	-55	81*	0	-1	3
O=C(NCC1CCC2(CCN(Cc3cnc(-c4ccccc4)s3)CC2)O1)c1cccnc1 (stereo not given)	0	26	70*	0	-4	-8
CN(C)CCOc1ccc2ccccc2c1	0	0	76*	0	-17	-3
CCCN(Cc1cccc([N+](=O)[O-])c1)CC1CC1	0	4	54*	1	-91	-4
CC(C)(C)C(=O)N1CCC(c2nc3c(nnn3Cc3ccccc3)c(=O)[nH]2)CC1	-1	4	71*	0	9	11
CN(C)c1nc(-c2ccccn2)nnc1-c1ccccc1	0	-20	102*	-1	107*	100*
S=c1[nH]nc(CN2CCSCC2)n1-c1cccc(Cl)c1	0	-7	62*	-1	17	16
COc1ccc(S(=O)(=O)Nc2cccc(N(C)S(C)(=O)=O)c2)c(Cl)c1Cl	-2	9	5	0	/	/
c1ccc(-c2cc(N3CCOCC3)nc(-c3ccccn3)n2)nc1	-1	45*	113*	-1	117*	100*
O=[N+]([O-])c1ccccc1CN1CCN(S(=O)(=O)Cc2ccccc2)CC1	1	12	70*	1	12	18
SMILES	GPR151 activ	TEAD-YAP block	MITF inh	FBW7 activator	MITF confirm	AS interf ctr	others
CSc1ncc(Cl)c(C(=O)N2CCN(C)CC2)n1	0	4	-13	0	/	/
COc1cc(OC)c(OC)cc1CN1CCN(Cc2ccc(C)cc2)CC1	1	1	63*	0	71*	16	AS interf DR=>5.8
O=C(CN1Cc2ccccc2OC(c2ccccc2F)C1)NC1CCC(O)CC1 (stereo not given)	-1	-5	-5	0	/	/
CCOC(=O)C1CCCCN1Cc1ccc(Br)cc1 (stereo not given)	0	7	55*	0	14	1
COc1cccc(CN2CCN(C3CCCC(C)C3)CC2)c1OC (stereo not given)	-1	7	70*	0	12	17
Cc1cc(OS(=O)(=O)c2ccc(F)cc2)c(C)cc1CN1CCOCC1	-1	9	-5	0	/	/
